FAK blocker = inhibitors of human focal adhesion kinase | Q05397 | biochemical FAK kinase activity assay | inhibition, %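 (tested at 7 µM)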 | 97,000 tested, 0.84% active | AID 727; in the data active = inhibition above about 19%;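 note: 0% = DMSO and 100% = reference compound high control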
PTK2B oligo ant = antagonists of human Pyk2 oligomerization | Q14289 | Q293 cells, Pyk2 FERM NanoBiT luminescence; hits give low values | z-score (the deposit names both 25 µM and 10 µM) | 99,000 tested, 0.83% active;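 active = Z-score of -3 or lower, scaled per plate to the spread of control and sample wells; inactive = z-score above -3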;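 note: negative z-score means lost luminescence so less FERM oligomerization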
Target sequence (Q14289 whole entry, looked up): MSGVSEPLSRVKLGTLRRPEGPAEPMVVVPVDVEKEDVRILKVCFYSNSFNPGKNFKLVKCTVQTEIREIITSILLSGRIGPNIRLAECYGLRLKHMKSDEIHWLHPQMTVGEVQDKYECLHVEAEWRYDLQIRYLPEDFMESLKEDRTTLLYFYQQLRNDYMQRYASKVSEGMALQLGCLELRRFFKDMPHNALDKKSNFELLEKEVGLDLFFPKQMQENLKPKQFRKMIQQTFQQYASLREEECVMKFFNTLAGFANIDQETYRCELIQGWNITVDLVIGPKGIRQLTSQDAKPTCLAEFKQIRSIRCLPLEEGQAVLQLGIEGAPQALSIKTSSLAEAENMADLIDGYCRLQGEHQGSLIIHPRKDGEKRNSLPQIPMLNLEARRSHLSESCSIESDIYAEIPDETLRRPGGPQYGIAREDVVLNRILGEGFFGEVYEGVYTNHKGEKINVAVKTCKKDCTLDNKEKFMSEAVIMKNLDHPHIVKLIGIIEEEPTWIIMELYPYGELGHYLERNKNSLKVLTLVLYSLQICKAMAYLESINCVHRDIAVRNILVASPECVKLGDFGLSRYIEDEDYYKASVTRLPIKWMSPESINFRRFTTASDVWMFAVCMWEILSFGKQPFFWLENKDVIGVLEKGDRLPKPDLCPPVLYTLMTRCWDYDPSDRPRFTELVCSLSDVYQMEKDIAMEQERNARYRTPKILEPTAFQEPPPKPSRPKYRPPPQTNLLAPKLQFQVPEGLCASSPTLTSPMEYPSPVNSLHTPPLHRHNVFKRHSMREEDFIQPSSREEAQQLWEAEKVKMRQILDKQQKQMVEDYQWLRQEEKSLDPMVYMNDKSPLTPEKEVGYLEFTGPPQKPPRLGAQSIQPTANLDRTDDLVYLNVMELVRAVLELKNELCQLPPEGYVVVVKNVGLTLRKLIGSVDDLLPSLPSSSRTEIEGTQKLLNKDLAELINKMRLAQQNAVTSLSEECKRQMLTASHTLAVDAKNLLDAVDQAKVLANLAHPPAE
Mac1 fbg inh = blocks human CD11b/CD18 adhesion to fibrinogen; K562 CD11b/CD18 adhesion to fibrinogen, ATPlite luminescence; Mn2+ added to activate the integrin; inhibition, % at 10 µM; P05107+P11215; 93,000 tested, 0.54% active;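 active = primary inhibition of 50% or more at 10 µM, then 40% or more on retest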
CD11b adhes enh = CD11b/CD18-fibrinogen binding enhancement | P05107+P11215 | K562 CD11b/CD18 adhesion to fibrinogen, ATPlite luminescence | activation, % at 10 µM | 93,000 tested, 0.07% active | AID 1499;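 active = 10 µM primary screen giving 50% or more activity, confirmed by 40% or more on retest at that dose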
Starred values were filed as active, the others as inactive; . = no result shown. An excerpt weighted towards active compounds, which were near 1.8% of everything screened.

SMILES	FAK blocker	PTK2B oligo ant	Mac1 fbg inh	CD11b adhes enh
CC(C)C(=O)Nc1cccc(C(=O)OCC(=O)c2ccc(Cl)cc2Cl)c1	3	-3.5*	20	-5
O=S(=O)(Nc1nc2ccccc2nc1Nc1ccc2c(c1)OCCO2)c1cccs1	.	-1.8	90*	-3
O=c1c(S(=O)(=O)c2ccc(Cl)cc2)cn(Cc2ccccc2F)c2ccc(F)cc12	.	.	24	-2
Cc1ccc(C)c(N(C(=O)Cn2nnc(-c3cccs3)n2)C(C(=O)NC2CC2)c2ccc(C)o2)c1 (stereo not drawn)	-1	-4.3*	0	3
O=C(c1ccc(Cl)cc1)N1CCN(c2ccc([N+](=O)[O-])c(NCc3cccnc3)c2)CC1	4	-3.3*	.	.
CCOc1ccc(-c2nc(S(=O)(=O)c3ccccc3)c(NCc3cccnc3)o2)cc1	0	-3.3*	-12	0
O=C(Nc1ccc(Cc2ccncc2)cc1)C1CCC(N2C(=O)C3C4C=CC(C5CC45)C3C2=O)CC1 (stereo not drawn)	-3	-4.2*	7	-1
Cc1nc(-c2ccccc2O)n(-c2ccccc2)n1	1	1.1	14	-2
COc1ccc(Cn2c(-c3ccc(Br)cc3)c[n+]3ccccc23)cc1	.	.	19	3
O=C(Cc1cccs1)N(Cc1cccs1)C1(C(=O)NC2CCCCC2)CCCCC1	0	-4.5*	2	-4
CCc1c(C#N)c(SCCC(=O)Nc2ccc(F)cc2)nc2c1C(=O)CC(C)(C)C2	2	-3.2*	41	-4
Cc1ccc2nc3sc(C(=O)Nc4ccc(N5CCOCC5)cc4)c(N)c3cc2c1	-2	.	-5	95
CCOc1ccc2nc(NC(=O)CN3CCC(n4nnc5cc(F)ccc54)CC3)sc2c1	4	-3.3*	57	1
COc1ccc(NC(=O)/C(C#N)=C\C=C\c2ccco2)cc1	.	.	16	3
COc1cccc(OC)c1-c1nn2c(-c3cc(-c4ccccc4)n[nH]3)nnc2s1	-240	-3.1*	.	.
Cc1cccc2sc(NC(=O)C3c4ccccc4Oc4ccccc43)nc12	8	-2	0	0
CC(=O)c1cccc(NC(=S)NCCCCc2ccccc2)c1	.	.	50	-4
Clc1ccc(C(c2nnnn2C2CCCC2)N2CCN(c3nc4ccccc4s3)CC2)cc1 (stereo not drawn)	0	-3.3*	.	.
O=C1NC(=O)/C(=C\c2ccccc2Oc2ccc(F)c(F)c2)S1	-3	0.87	85*	-8
c1ccc(C2=Nn3c(nnc3-c3cc(-c4ccccc4)n[nH]3)SC2)cc1	-1	-3.3*	5	6
CCCCCCc1cc2cc(-c3nnc(-c4ccccc4O)o3)c(=O)oc2cc1O	.	-1.7	98*	-2
O=C(Nc1ccc2c(c1)OCCO2)c1cc2sccc2n1Cc1ccc(F)cc1	2	-3.1*	.	.
CCOC(=O)CSc1nc(NCc2ccco2)c2ccccc2n1	2	-0.26	-2	-2
Cc1cc(O)c(C(C)C)cc1NC(=O)c1cccc(Cl)c1	4	-0.45	.	.
O=C(NCc1ccco1)C(c1ccccc1)N(Cc1ccccc1)C(=O)Cn1nnc2ccccc21 (stereo not drawn)	3	-4.1*	.	.
SMILES	FAK blocker	PTK2B oligo ant	Mac1 fbg inh	CD11b adhes enh
COc1ccc(C(=O)c2ccccc2)c2c(O)ccc(C(=O)c3ccccc3)c12	2	-2.6	51*	-3
COc1ccc(CCN2C(=O)c3cccc4c(C(=O)N5CCCCC5)ccc(c34)C2=O)cc1OC	.	.	4	-3
N#CC1=C(N)NC(SCc2ccc(F)cc2)=C(C#N)C12CCCCC2	-2	-1.4	77*	-6
C=C(C)c1cccc(C(C)(C)NC(=O)N2CCN(C/C=C/c3ccccc3)CC2)c1	1	0.38	12	0
Cc1sc2ncnc(NCCc3ccc(S(N)(=O)=O)cc3)c2c1C	3	1	51*	-5
CCn1ncc(Br)c1C(=O)Nc1ccc(F)cc1F	-3	2.5	-3	0
O=C(c1ccccc1)N1CCN(c2ncnc3sc4c(c23)CCC4)CC1	-1	-0.88	51*	-10
Cc1cccc(NC(=O)c2ccccc2O)c1C	-3	-0.63	47	-6
COc1cc(CNc2ccccc2Oc2cc(=O)n(C)c(=O)n2C)cc(OC)c1OC	-4	0.36	12	0
CC1CCCCN1c1ncnc2ccccc12 (stereo not drawn)	4	0.72	69*	-4
COc1ccc(Cl)cc1S(=O)(=O)N1CCCC1	-3	1.7	-39	0
CCCCCCCCNc1ncnc2ccccc12	2	-0.26	101*	-10
CCCn1c(CNc2ccc(Br)cc2)nc2ccccc21	10	.	62*	-3
O=C(CSc1nc2c(sc3ccccc32)c(=O)n1CCc1ccccc1)NCc1ccco1	2	-1	16	2
C/C(=N\NC(=O)OC(C)(C)C)c1cccc([N+](=O)[O-])c1	.	.	-10	4
COc1cc2cc(CN(Cc3nnnn3Cc3ccco3)C3CCCCC3)c(=O)[nH]c2cc1OC	10	-0.06	13	2
CN(C)c1ccc(/C=C2\SC(=S)N(Nc3ncc(C(F)(F)F)cc3Cl)C2=O)cc1	-2	-3.4*	.	.
O=C(Cn1cnc2cc(Cl)ccc2c1=O)Nc1ccc2c(c1)OCO2	-1	1	.	.
CCC(=O)Nc1ccc(Nc2nc(C)c([N+](=O)[O-])c(Nc3ccc(NC(=O)CC)cc3)n2)cc1	.	.	12	4
CCOCCCn1c(SCC(=O)NCc2ccco2)nc2c(sc3ccccc32)c1=O	1	-0.56	56*	0
CCCCNC(=O)CSc1nnc(-c2c[nH]c3ccccc23)n1CC1CCCO1 (stereo not drawn)	-1	2.4	1	6
CCCOc1ccc(Cn2cnc3ccccc32)cc1	3	-1.9	89*	-8
O=C(NCc1ccco1)C(c1ccccc1)N(CC1CCCO1)C(=O)Cn1nnc2ccccc21 (stereo not drawn)	-1	1.1	.	.
CC(=O)Nc1ccc(C(=O)OCC(=O)N(Cc2ccccc2)C(C)(C)C)cc1	2	-1	-1	3
CC(=O)NC1=NN(C(C)=O)C(C)(CS(=O)(=O)c2ccc3ccccc3c2)S1 (stereo not drawn)	-1	1	.	.
SMILES	FAK blocker	PTK2B oligo ant	Mac1 fbg inh	CD11b adhes enh
Cc1ccccc1NC(=S)NNc1ncc(C(F)(F)F)cc1Cl	-2	0.99	17	0
CSc1nnc2c3ccccc3n(CCc3ccccc3)c2n1	.	-3.3*	-12	-3
Cc1c(Cl)cccc1NC(=O)C1NC(=O)CC1c1ccccc1 (stereo not drawn)	-4	.	-7	3
Cc1ccc(C(=O)NCC(=O)OC(C)C(=O)NCCC2=CCCCC2)cc1C (stereo not drawn)	.	.	10	1
COc1ccc(NC(=O)CN2C(=O)C(C)SC(C)C2=O)c(OC)c1 (stereo not drawn)	.	.	10	1
N#Cc1ccccc1Sc1ccccc1C(=O)Nc1ccc(Br)cc1	-3	-3.5*	-3	-1
O=C(O)CCC(=O)Nc1nnc(C(F)(F)F)s1	1	0.07	-17	1
C=CCn1c(=O)c2ccccc2n2c(SCC(N)=O)nnc12	5	0.58	.	.
